From PubChem BioAssay AID1347076 (National Center for Advancing Translational Sciences (NCATS), 2019)
About 13,000 (3.2%) of roughly 400,000 compounds were called active. Another 18% or so got no clear call; they are omitted. Many of the other results were omitted from the sample, so actives are more common in it than they were. Values without a mark were called inactive. Calls follow the shape of the dose curve; as a rule, active = well fitted cell-killing curve with a large enough effect; inconclusive = small, poorly fitted or top-dose-only effect, or effect the other way; inactive = flat fitted curve, though single readings scatter.

Assay: qHTS assay for MDR1-selective chemotherapeutics: Primary screen using the drug-selected MDR subline cells KB-V1; also: nearly all actives have a fitted effect of over 60% in size
Conditions: KB-V1 MDR cells viability, CellTiter-Glo, 72 h; series mostly up to 46.1 µM; activity change, negative = cytotoxicity: at the top concentration
From the text: A prime difficulty in effectively treating cancer is the development of cellular resistance to multiple structurally unrelated anticancer drugs, a phenomenon known as multidrug resistance (MDR). […] Numerous strategies to overcome P-gp-mediated MDR have been explored, including the design of drugs that evade recognition and efflux, and development of inhibitors to block efflux and restore drug accumulation. […] An alternative approach is to exploit resistance by identifying drugs that target MDR cells over the non-resistant parental cells from which they were selected. […] The development of MDR1-selective agents represents a new strategy for resolving multidrug resistance, as it remains a long-standing clinical challenge for cancer chemotherapy.
Our goal is to identify compounds that selectively kill P-gp-expressing MDR cells. We will identify MDR1-selective compounds by comparing toxicity of compounds in the screening library against parental, drug-naive (KB-3-1) adenocarcinoma cells as well as their drug-selected MDR sub-line (KB-V1). The differential toxicity of compounds against these two cell lines will be used to identify MDR1-selective compounds, whose cytotoxicity is potentiated, rather than diminished, by P-gp expression. This assay will be utilized to conduct a quantitative high-throughput screen (qHTS) in collaboration with the NIH Chemical Genomics Center to identify selective agents, and probe hits arising from the screen will be validated using secondary assays and characterized through a well-established follow-up research program. This screen was run against the entire NCGC library collection of about 400,000 compounds.
NIH Molecular Libraries Probe Production Network [MLPCN]
NIH Chemical Genomics Center [NCGC]
PI: Michael Gottesman, National Cancer Institute, NIH
Briefly, 5 microL of media containing either KB-V1 cells (columns 1-2, 4-48) are dispensed into Greiner white, treated solid-bottom 1536-well assay plates (media-only control is added to column 3). Compounds are then transferred via Kalypsys pin tool equipped with 1536-pin array (10 nL slotted pins, V&P Scientific, San Diego, CA). Following addition of compound, the plates are incubated at 37 degrees C for 72 hours. CellTiter-Glo (2.5 µL/well) is then added, and the plates are read in a ViewLux reader (Perkin-Elmer, clear luminescence filter, 1 second exposure, 1x binning) following a 10 minute incubation. All cells are dispensed in DMEM phenol-red free media containing 10% FBS.
Library plates were screened starting from the lowest and proceeding to the highest concentration. Vehicle-only plates, with DMSO being pin-transferred to columns 5-48, will be inserted uniformly at the beginning and the end of each library in order to monitor and record any shifts in the background, which can be affected by reagent dispensers or loss in enzyme activity over time. Screening data will be corrected, normalized, and concentration-effect relationships will be derived by using publicly-available NCGC, NCATS curve fitting algorithms (http://ncgc.nih.gov/pub/openhts).
% is scaled to controls: 0 for no effect and ±100 for the full control effect; potency is read from the fitted curve at half-maximal effect.

Compound | activity change, negative = cytotoxicity [%] | Potency
Cn1cc(S(=O)(=O)N2CCCCCC2)cc1C(=O)N1CCN(c2ccc(F)cc2)CC1 | -10.1 | 
O=C(CSc1nc2cccc(F)c2c(=O)n1-c1ccccc1)Nc1ccc2c(c1)CCC2 | 9.88 | 
O=C(OCc1ccc(-c2ccccc2)cc1)c1cccc(O)c1 | -18 | 
COc1cc(C(=O)OCCCN2CCOCC2)cc(OC)c1OC | -11.7 | 
Cc1ccc(NS(=O)(=O)c2ccc(N/N=C/c3ccccc3OCC(=O)O)c([N+](=O)[O-])c2)c(C)c1 | 11 | 
CN1CCN(S(=O)(=O)c2cccc(C(=O)N3CCc4ccccc43)c2)CC1 | -7.71 | 
Cc1cc(C)c2nc3nc(C)cc(C)c3c(N)c2c1 |  | 18.4 µM (active)
COC(=O)C[C@H]1C[C@@H]2c3cc(N(C)C)ccc3O[C@@H]2[C@H](CO)O1 | 12 | 
Cc1ccccc1-n1nnnc1SCCCC(=O)c1ccc(F)cc1 |  | 6.51 µM (active)
O=C1c2ccccc2C(=O)N1CCCc1nc(-c2ccccc2)no1 |  | 18.4 µM (active)
COc1ccc(C(=O)C(OP(=O)(OC)OC)c2ccccc2OC)cc1 (stereo not drawn) | -16.5 | 
Cc1cc2oc(=O)cc(CN(C)Cc3ccccc3)c2cc1Cl | 0.451 | 
Cn1c(=O)c2c(n3c4ccccc4nc13)NC(=O)CC2c1cccc(Cl)c1 (stereo not drawn) | 1.02 | 
O=C(CC1C(=O)N(c2ccccc2)C(=O)N1CCc1cccs1)Nc1ccc(F)cc1 (stereo not drawn) | -0.0357 | 
Cc1ccc(NC(=O)CSc2nc(CSc3ccc(C)cc3)cc(=O)[nH]2)cc1 | -17.7 | 
Cc1cc(-c2n[nH]c(=S)n2/N=C/C(Br)=C/c2ccccc2)n[nH]1 |  | 10.3 µM (active)
O=C(C[n+]1ccncc1)c1ccc2c(c1)CCCC2 | 4.87 | 
Cc1c(NS(=O)(=O)c2cccc(C(=O)Nc3ccc(SC(F)F)cc3)c2)c(=O)n(-c2ccccc2)n1C |  | 5.17 µM (active)
COc1cc(C(=O)Nn2c(CC(C)C)nc3ccccc3c2=O)cc(OC)c1OC | -5.04 | 
Brc1ccc2nc(-c3ccccc3)c(Cc3ccccc3)n2c1 | 9.06 | 
CCN(CC)S(=O)(=O)c1ccc(N(C)Cc2cccc(OC)c2OC)nc1 |  | 6.51 µM (active)
O=C(NCc1ccccc1)C1CNCC(C(=O)NCc2ccccc2)C1 (stereo not drawn) | 19.2 | 
O=S1(=O)CC(N2CCN(Cc3ccccc3F)CC2)CN1Cc1cn(Cc2cccc(C(F)(F)F)c2)nn1 (stereo not drawn) | 6.44 | 
COc1ccccc1OCCCCCCN1CCN(C)CC1 | 20.9 | 

Compound | activity change, negative = cytotoxicity [%] | Potency
CC1=C(C(=O)N2CCOCC2)CC(CC(=O)NCc2ccco2)C(=O)N1Cc1ccc(F)cc1 (stereo not drawn) | -14.3 | 
CC(=O)c1ccc(NC(=O)CCc2nc(-c3ccc(C)cc3)no2)cc1 | -10 | 
CN(Cc1cncn1C)c1ncnc2ccc(-c3ccc4c(c3)OCO4)cc12 | 0 | 
CCOC(=O)c1cnc(SCC(=O)Nc2cccc(OC)c2)nc1N | 11.5 | 
CC1(C(=O)Nc2ccc3c(c2)OCCO3)CN(S(C)(=O)=O)CC(=O)N1Cc1cccc(F)c1 (stereo not drawn) | -10.5 | 
Nc1[nH]c(C(=O)c2ccccc2)c(-c2ccncc2)c1C(=O)NCc1cccc2ccccc12 | -26.5 | 
Cc1ccc(C)c2[nH]c(=O)c(CCNC(=O)c3cccs3)cc12 | -0.813 | 
CCc1ccc(C2CC(=O)c3c([nH]c(C(=O)OCc4ccc(C)cc4)c3C)C2)cc1 (stereo not drawn) | -2.58 | 
N=C1C(c2nc3ccccc3[nH]2)=C(O)CN1NC(=O)c1c[nH]c2ccccc12 | 11.8 | 
COc1cc(CNc2ncnc3c2ncn3[C@H]2CN(Cc3cccs3)C[C@@H](CO)O2)cc(OC)c1OC | 4.08 | 
CC(C)(C)Cc1c(C2CCCCC2)nc2ccc(Br)cn12 | 11 | 
COCCNC(=O)c1ccc2c(c1)N=C(C)c1cc(C)ccc1S2 |  | 0.92 µM (active)
O=C1c2ccccc2C(=O)N1CCC#Cc1ccc2cc(C3(O)CCCCC3)oc(=O)c2c1 | 4.63 | 
CN1CCN(CCCCOc2ccccc2-c2ccccc2)CC1 | 9.51 | 
O=C(O)c1ccccc1Cc1ccc(F)c2ccccc12 | 10.8 | 
Cc1ccc(C)c2[nH]c(=O)c(CN(Cc3cccnc3)C(=S)NCc3ccco3)cc12 | -4.35 | 
C[C@H]1CN([C@@H](C)CO)S(=O)(=O)c2ccc(-c3cccc(F)c3)cc2O[C@@H]1CN(C)C | -17.3 | 
CC1=C(C(=O)Nc2ccccc2)C(c2cccs2)C(C#N)=C(SCC#N)N1 (stereo not drawn) | -9.02 | 
COC(=O)c1c(NC(=O)C2CC(C)=C(C)CC2C(=O)O)sc2c1CCCCC2 (stereo not drawn) | 7 | 
COc1ccc(Cl)cc1NC(=O)COC(=O)C(CC(C)C)N1C(=O)C2CC=CCC2C1=O (stereo not drawn) |  | 10.3 µM (active)
COc1cc(OC)cc(C2=Cc3ccccc3C(CC(=O)c3ccco3)N2c2ccc(-c3cnc(OC)nc3)cc2)c1 (stereo not drawn) | 0 | 
Cc1csc(SCC(=O)Nc2ccc(C)c(S(=O)(=O)N(C)C)c2)n1 | -23.4 | 
N=c1c2c3c(sc2nc2n1CCCCC2)CCCC3 | -2.3 | 
OCCN1CCN(c2ncnc3c2ncn3[C@H]2CN(Cc3ccco3)C[C@@H](CO)O2)CC1 | -0.202 | 
